Marburg entry inh: qHTS for inhibitors of binding or entry into cells for Marburg Virus; Marburg virus pseudotyped entry inhibition, cell reporter; AID 540276, 2011; Potency, µM (titrated, usually from 37.8 µM), for the others: at the highest dose activity change, negative = inhibition, hits mostly inhibitors; 300,000 compounds, 1.8% hits; calls by dose curve; tested in HEK293 cells; further: potency means the concentration at half of the fitted maximal effect
HCV inhibitor: qHTS Assay for Inhibitors of Hepatitis C Virus (HCV); Huh7.5.1 HCVcc-Cre infection, luciferase reporter, 44 h; Potency, µM (doses to about 41.8 µM), without a hit: at the top dose activity change, negative = inhibition, usual class: inhibitors; 340,000 compounds, 3.4% hits; active means well fitted inhibition curve with a large enough effect; inconclusive means small, poorly fitted or top-dose-only effect, or another doubt; inactive means no such curve, though single readings can be large or run the other way; further: potency means the concentration at half of the fitted maximal effect
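Cells (1,000/well) were plated 4 h before compound, then infected with HCVcc-Cre virus (~0.5 moi). After 44 h further culture, infection was read as luciferase luminescence following a 15 min substrate incubation at room temperature.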
FMDV inh: High Throughput Screening for Foot and Mouth Disease Virus Antivirals | FMDV antiviral cell-based qHTS | 410,000 compounds, 1.2% hits | AID 1159524, 2015 | Potency, µM (series often up to 57.9 µM), inactives show at the top dose activity change, negative = inhibition, most hits filed as inhibitors; calls by dose curve; tested in HEK293T cells; further: read-out not given here; potency means the concentration at half of the fitted maximal effect; nearly all actives have a fitted effect of over 45% in size
Lassa entry inh: qHTS for Inhibitors of binding or entry into cells for Lassa Virus; Lassa virus pseudotype entry inhibition, cell reporter; Potency, µM (titrated, usually from 37.9 µM), without a hit: at the highest dose activity change, negative = inhibition, actives largely listed as inhibitors; 300,000 compounds, 1.2% hits; calls by dose curve; tested in HEK293 cells; further: potency means the concentration at half of the fitted maximal effect; nearly all actives have a fitted effect of over 50% in size
HCMV antiviral: qHTS Assay for inhibitors of the human cytomegalovirus (HCMV). HFF cells, HCMV-luciferase reporter, 72 h; hits give low values. activity change, negative = inhibition, % at 57.5 µM. 410,000 compounds, 4.5% hits. AID 1259415, 2018; in the data active means activity change below about -60%; inconclusive means no clear call, values can overlap the other calls; inactive means above about -39%
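Human foreskin fibroblasts infected with luciferase-reporter HCMV at MOI 1 PFU/cell, compounds at two doses. Luciferase measured 72 h post infection; normalized to buffer-only basal and Salinomycin (10uM) controls.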
An asterisk follows results filed as active; ? = inconclusive; . = no result given; ! = repeats disagree; [ ] = remark or other dose. Compounds with a hit are over-represented: about 7.9% of the library has one in this group of screens. On the % scale 0 is the no-effect control and ±100 the full control effect.

SMILES | Marburg entry inh | HCV inhibitor | FMDV inh | Lassa entry inh | HCMV antiviral
Cc1ccc(-n2c(O)c(/C=N/N3CCCCC3c3cccnc3)c(=O)[nH]c2=S)cc1 (stereo not drawn) | 7% | 0% | 12% | 2% | -4
CCOC(=O)C1CCCN(Cc2nc(N)nc(Nc3ccc(OC)cc3)n2)C1 (stereo not drawn) | -16% | ? | ? | -20% | -34
Oc1ccc(CN2CCc3ccccc3C2)c2cccnc12 | 3.3µM* | 4µM* | -29% | 2.6µM* | -99*
COc1cc(/C=C/C(=O)N2CCN(C)CC2)cc(S(=O)(=O)N2CCc3ccccc32)c1OC | . | 8% | -2% | . | -4
CCOc1ccc(/C=C/C(=O)OCC(=O)NCCc2ccc(OCC)c(OCC)c2)cc1OC | 0% | 7.9µM* | -26% | 1% | -5
Cc1cc(C)c2c(n1)nn1c(NCCCN(C)C)cc(C)nc21 | ? | 22µM* | 2% | -9% | 95
CCCCC(=O)NC(c1ccc(Cl)cc1)c1ccc2cccnc2c1O (stereo not drawn) | 4µM* | ? | -3% | ? | -98*
O=C(COc1ccccc1Cl)Nc1ccc2c(c1)C(=O)NC2=O | -5%[46.1 µM] | 8% | 3% | ? | 15
O=C(c1ccccc1)[C@H]1[C@H](c2ccccc2)[C@@]2(N=C(c3ccccc3)OC2=O)C2c3ccccc3C=NN21 (stereo partly drawn) | -4% | . | . | . | .
Cc1ccccc1-c1ccc2c(c1)O[C@@H](CN(C)C(=O)Nc1ccc(C(F)(F)F)cc1)[C@H](C)CN([C@@H](C)CO)S2(=O)=O | . | . | -24% | . | -76*
COc1ccccc1/C=N/NC(=O)c1ccc(-c2ccccc2)cc1 | 1% | -4% | -8% | -6% | -11
COc1cccc(NC(=O)NC2CCCc3ccccc32)c1 (stereo not drawn) | ? | ? | 6% | 1%[46.1 µM] | -67*
Cn1c(=O)c2c(ncn2CC(=O)Nc2nc(-c3ccccc3Cl)cs2)n(C)c1=O | ? | ? | 13µM* | ? | -60*
Cc1cc(Cl)ccc1OCc1n[nH]c(=S)n1C1CCCCC1 | 23µM* | 19% | ? | ? | 4
Cc1ccccc1C=Nc1ccccc1C(N)=O | ? | 12% | -18% | ? | -21
COc1ccc(C(CNC(=O)COc2cccc(C(F)(F)F)c2)N2CCCC2)cc1 (stereo not drawn) | . | ? | -9% | . | -9
CC(C)(C)c1ccc(C(=O)N2CCC(=O)N(C(COCc3ccccc3)Cc3ccccc3)CC2)cc1 (stereo not drawn) | ? | ? | ? | 8.2µM* | 37
CCCN(C/C=C\I)[C@@H]1CCc2ccc(O)cc2C1 | . | . | -17% | . | .
COc1cc(C(=O)OCCCN(C)C)cc(OC)c1OC | 6%[46.1 µM] | 14% | -2% | -9% | -30
O=c1[nH]cnc2c1ncn2C1CC(O)C(CO)O1 (stereo not drawn) | . | . | 9% | . | .
OCCN1CCN(CCCN2c3ccccc3Sc3ccc(Cl)cc32)CC1 | 5µM* | ? | -21% | 15µM* | -8
COc1ccccc1CNS(=O)(=O)c1ccc(F)c(C(=O)Nc2cc(Cl)ccc2OC)c1 | . | . | 29% | 8%[46.1 µM] | 0
Cc1noc(C)c1CSCC(=O)N1CCN(c2ccc(F)cc2)CC1 | ? | ? | ? | -15% | -60*
O=C(CSc1c2c(nc3ccc(Cl)cc13)CCCC2)NCc1ccccc1Cl | 5%[46.1 µM] | . | -3% | 0%[46.1 µM] | -24
COCCNC(=O)c1c(N)n(-c2cccc(C)c2)c2nc3ccccc3nc12 | ? | 11µM* | 0% | -26% | -30
SMILES | Marburg entry inh | HCV inhibitor | FMDV inh | Lassa entry inh | HCMV antiviral
CCC1CN(CC(=O)NCc2n[nH]c3c2CCCCC3)Cc2cc(OC)ccc2O1 (stereo not drawn) | . | . | -9% | . | .
Cc1sc2ncnc(N3CCC(C(=O)Nc4nc(-c5ccc(F)cc5)cs4)CC3)c2c1C | ? | ? | 0% | ? | -65*
NC(=O)COC(=O)CC(c1ccccc1)c1ccccc1 | 5%[46.1 µM] | -2% | -9% | 9% | -21
COc1ccccc1C(=O)N(Cc1cc2cc3c(cc2nc1N(C)C)OCO3)CC1CCCO1 (stereo not drawn) | . | . | 11% | . | .
CCCN(CCC)CCCNC(=O)c1cc2c(-c3ccc(Cl)cc3)nn(C)c2s1 | ? | . | -23% | ? | -89*
Cc1cccc(NCC(=O)N/N=C/c2cccc(Br)c2)c1 | . | -10% | -3% | . | ?
[O-]C(=C(C(=S)Nc1cccc2ccccc12)[n+]1cccc(CO)c1)c1ccc(Cl)s1 | 2% | 7.9µM* | -3% | 14% | 13
CCOC1=C2[C@H](c3ccccc3)N(S(=O)(=O)c3ccc(C)cc3)[C@H](C(C)C)[C@H]2C(C#N)(C#N)C(C#N)(C#N)C1 | . | . | . | . | -76*
CCC/C(=N/NC(=O)c1nnn(-c2nonc2N)c1CN1CCCCC1)c1ccccc1 | . | 10% | -17% | . | -37
CCN1CCN(c2ncc(C(=O)Nc3cc(Cl)ccc3OC)c3ccccc23)CC1 | 2µM* | ? | -25% | ? | 19
Fc1ccc(Oc2nc(-c3ccccn3)nc3ccccc23)cc1 | ? | -73% | ? | -15% | ?
CC(C)(C)c1ccc(C(=O)N2CCC(=O)N([C@H](COCc3ccccc3)Cc3ccccc3)CC2)cc1 | . | . | -20% | . | -14
CCC(C)(C)NC(=O)CN(CC1CCCO1)C(=O)CNS(=O)(=O)c1ccccc1 (stereo not drawn) | ? | 7% | 11% | -9% | 1
O=C(NCCc1ccccc1)c1csc(C(O)Cc2ccc(F)cc2)n1 (stereo not drawn) | . | . | . | . | 7
Cc1ccc(Cn2c(C(=O)O)c(CNCCc3ccco3)c3ccc(C)cc32)cc1 | . | . | 7% | -6%[46.1 µM] | 49
COC(=O)C1=CN(c2ccc(F)cc2)C=C(C(=O)OC)C1c1ccc(O)cc1 | 11%[46.1 µM] | 11µM* | -7% | ? | -25
CCOC(=O)C1(C)CCN1C(=O)c1ccc(C(C)(C)C)cc1 (stereo not drawn) | . | . | 16% | . | 43
Cc1ccc(OCCCCN2CCC(C)CC2)c(Br)c1 | 15µM* | ? | -10% | ? | -67*
CCn1c(C(=O)OC)cc2c1ccn2-c1ccc(F)cc1 | 15% | 4.5µM* | -60% | -12% | 70
COC(=O)c1ccc(Oc2ccc(S(=O)(=O)N3CCCCC3)cc2N)cc1 | ? | ? | ? | ? | -36
Oc1ccccc1Nc1nc(NCc2ccco2)c2ccccc2n1 | . | 13µM* | ? | . | 0
Cc1nc(C)c(C(=O)Nc2ccc(Oc3ccccc3)cc2)o1 | -15% | ? | -30% | ? | -89*
N/C(COc1cc(Cl)cc(Cl)c1)=N\O | ? | 5% | -11% | 5% | -65*
Cc1ccc(C)n1C1C(=O)N(Cc2ccc(C(C)C)cc2)c2ccccc21 (stereo not drawn) | . | . | . | . | 18
COc1cc2c(cc1NC(=O)C(C)OC(=O)C1CC(=O)N(Cc3ccco3)C1)oc1ccccc12 (stereo not drawn) | -23% | 14µM* | 0% | 12% | 172
O=C(N/N=C/c1ccc(O)cc1)c1ccc(NC(=O)c2ccccc2Br)cc1 | ? | -22% | -17% | 2.5µM* | -7
O=C(N/N=C/c1cc([N+](=O)[O-])ccc1Cl)c1cc(-c2ccccc2)nc2ccccc12 | . | -5% | ? | . | -35
O=C(COc1ccc(C(=O)c2ccccc2)cc1)NC1CCCCC1 | ? | 22% | -18% | 3% | -84*
